# Compound activity from PubChem.
# A selection: hits, their analogues and other compounds. The true share with any hit is near 2.8%.
# CDK5 inh: blocks human CDK5/p35 kinase activity. Recombinant CDK5/p35, ADP-Glo luminescence, 60 min. hit rate 0.01% among 330,000. AID 488839. Q00535+Q15078. inhibition, % at 10 µM;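 active means highest replicate inhibition of at least 50% and at least 75% of replicates reaching 50%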;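 further: plate controls were DMSO neutral control for no effect and GW8510 at 10 µM for full effect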
# dFosB activator: mouse delta FosB homodimer activation; activation, % at 25 µM; hit rate 0.99% among 340,000; P13346; purified delta FosB, TAMRA-CDK5 oligo fluorescence polarization; percent of positive-control signal above neutral wells;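 active means mean activation above about 17%, with every replicate also reaching it, limit read from the data, passing the limit was not always enough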
# Target sequence (P13346 whole entry, looked up): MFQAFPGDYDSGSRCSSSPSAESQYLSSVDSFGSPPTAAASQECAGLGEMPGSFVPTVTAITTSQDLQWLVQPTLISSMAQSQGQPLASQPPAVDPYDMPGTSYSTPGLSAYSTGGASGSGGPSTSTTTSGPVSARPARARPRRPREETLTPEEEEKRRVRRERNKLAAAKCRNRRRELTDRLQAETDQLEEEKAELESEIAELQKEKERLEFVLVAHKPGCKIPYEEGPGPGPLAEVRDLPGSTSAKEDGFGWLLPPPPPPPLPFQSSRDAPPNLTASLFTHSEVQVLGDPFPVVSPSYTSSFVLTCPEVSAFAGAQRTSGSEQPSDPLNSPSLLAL
# PglD inh: blocks C. jejuni PglD acetyltransferase activity. purified PglD enzyme, DTNB colorimetric CoA detection. inhibition, % at 12.5 µM. hit rate 0.098% among 360,000; in the data active means inhibition above about 16%, passing the limit was not always enough
# PvdQ acylase: P. aeruginosa PvdQ acylase inhibition; purified PvdQ acylase, fluorescence plate reader; hit rate 0.063% among 340,000; inhibition, % at 10 µM; AID 488965; in the data active means inhibition above about 30%, passing the limit was not always enough;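 further: 0% = vehicle neutral wells and 100% = reference inhibitor wells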
# FGF22 binding: FGF22 (human) thermal shift binding; Q9HCT0; recombinant FGF22 thermal shift, SYPRO orange fluorescence; percent of sucrose octasulfate shift, DMSO zero; activity (Tm shift, normalised), % at 9.99 µM; hit rate 1.5% among 340,000;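 active means mean Tm shift, scaled 0 neutral to 100 positive control, at about 1.3% or above, every replicate too, limit read from the data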
# Target sequence (Q9HCT0 whole entry, looked up): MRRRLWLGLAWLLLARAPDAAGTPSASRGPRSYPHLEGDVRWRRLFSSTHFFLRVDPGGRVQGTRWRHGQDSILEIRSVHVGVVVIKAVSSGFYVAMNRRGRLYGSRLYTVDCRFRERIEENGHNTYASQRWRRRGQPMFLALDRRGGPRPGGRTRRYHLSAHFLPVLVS
# SIRT5 inh: inhibitors of human sirtuin-5 desuccinylase. Q9NXA8. Purified SirT5, succinyl-peptide AMC, trypsin-coupled fluorescence. inhibition, % at 15 µM. hit rate 1.1% among 330,000. AID 652115; in the data active means inhibition above about 15%
# Active calls of the source: *; . = no result given; ! = a repeat was not active.
SMILES,CDK5 inh,dFosB activator,PglD inh,PvdQ acylase,FGF22 binding,SIRT5 inh
C[C@H]1CN([C@@H](C)CO)C(=O)Cc2cc(NC(=O)C3CC3)ccc2O[C@@H]1CN(C)S(=O)(=O)c1ccc(F)cc1,.,.,9,.,0,-5
Cc1ccc(S(=O)(=O)N[C@@H]2CC[C@H](CCNC(=O)c3ccc4c(c3)OCO4)O[C@@H]2CO)cc1,.,.,2,.,0,3
O=C(CSc1ccc(-c2ccccc2)nn1)N1CCN(c2ccccc2)CC1,0,7,-1,-3,0,18*
CCOC(=O)N(C)C[C@H]1OCc2ccccc2-c2ccccc2C(=O)N([C@H](C)CO)C[C@@H]1C,.,.,-3,.,0,21*
Cc1cc(C)c(O)c(-c2cc(C(=O)Nc3ccc(S(=O)(=O)N4CCOCC4)cc3)[nH]n2)c1,.,23*,-3,-7,.,.
Cc1ccc(S(=O)(=O)NCC(=O)NCC(=O)OCC(=O)NC(=O)NC(C)(C)C)cc1C,-1,-2,.,-14,43*,-3
COc1ccc(NC(=O)Nc2ccc3c(c2)C(=O)N([C@@H](C)CO)C[C@H](C)[C@@H](CN(C)C(=O)NC(C)C)O3)cc1,.,.,1,.,0,4
CCN1CCN(c2c(/C=C3\SC(=S)N(Cc4ccco4)C3=O)c(C)c(C#N)c(=O)n2C)CC1,-1,56*,.,-5,0,-2
COc1ccc2cc3cc(C(=O)N4CCCCC4C)oc3nc2c1 (configuration not stated),2,-28,-3,13,0,18*
CCc1ccc(-n2c(=S)sc3c(=O)[nH]c(SCC(=O)NC4CCCCC4)nc32)cc1,.,.,0,.,44*,.
CC(=O)Oc1ccc(C(=O)Nc2cccc(NC(=O)c3ccco3)c2)cc1,0,-21,3,-3,0,-4
CN(C)CC#Cc1ccc([C@@H]2[C@@H](CO)N3CCCCN(C(=O)CN(C)C)C[C@H]23)cc1,.,.,3,.,0,25*
C[C@H]1CN([C@@H](C)CO)C(=O)c2cc(NC(=O)CCN3CCOCC3)ccc2O[C@@H]1CN(C)C(=O)Nc1ccc2c(c1)OCO2,.,.,-2,.,0,0
C[C@H](CO)N1C[C@H](C)[C@@H](CN(C)C(=O)NC2CCCCC2)Oc2ccc(NS(=O)(=O)c3cccs3)cc2C1=O,-2,-8,-1,-4,-1,16*!
COc1n[nH]c(C(=O)NCc2ccccc2)c1[N+](=O)[O-],1,2,.,-10,0,0
CCC(=O)N1C[C@H](C)[C@@H](OC)CN(C)C(=O)c2ccc(NC(=O)c3cc(C)on3)cc2OC[C@@H]1C,.,.,2,.,.,.
CN1CCN(C(=O)C2CCN(c3ncc(C(F)(F)F)cc3Cl)CC2)CC1,0,3,.,6,0,37*
CO[C@@H]1CN(C)C(=O)c2cc(NC(=O)c3cccc(F)c3)ccc2OC[C@@H](C)NC[C@@H]1C,.,.,-2,.,1,-3
Cc1ccc(NC(=O)CN2C(=O)S/C(=C\c3ccccn3)C2=O)cc1,-4,6,.,-16,0,-2
CN1CCN(C(=O)CCC(=O)O)CC1,-8,-2,1,-9,0,0
O=C(CCc1nnc(CCCc2ccccc2)o1)NCCc1ccccc1,1,-2,.,-2,0,-4
O=C(NC1CCCCCCC1O)c1ccccc1 (configuration not stated),-2,1,.,-9,0,16*
CCOc1cc(/C=C2/NC(=O)N(CC(=O)Nc3cccc(C)c3)C2=O)ccc1OC,-1,-6,-5,-4,.,0
C[C@@H]1CN([C@H](C)CO)C(=O)c2cccc(NC(=O)c3ccc(-c4nccs4)cc3)c2O[C@@H]1CN(C)Cc1ccc(Oc2ccccc2)cc1,.,.,4,.,0,21*
C/C(CC(=O)Nc1ccc(Cl)cc1C(F)(F)F)=N\NC(=O)c1ccccn1,-1,-16,.,-4,43*,-4
SMILES,CDK5 inh,dFosB activator,PglD inh,PvdQ acylase,FGF22 binding,SIRT5 inh
COc1ccc(NC(=O)Cn2nnc(C(=O)Nc3ccccc3C)c2N)cc1,-1,0,.,9,44*,1
CCC1(C)Cc2ccccc2C(=O)N1 (configuration not stated),0,-7,5,-4,0,-1
C[C@@H]1CCCCO[C@@H](CN(C)CC2CC2)[C@H](C)CN([C@H](C)CO)C(=O)c2cc(NC(=O)c3ccccc3)ccc2O1,.,.,7,.,0,2
COc1ccc(C(=O)NCC(=O)NCC2COc3ccccc3O2)cc1 (configuration not stated),-2,-8,7,-3,.,.
CCN1[C@@H]2c3ccc(C4=CCCCC4)c(=O)n3C[C@@H]2[C@@H](CO)[C@@H]1C(=O)OC,.,.,-2,.,0,-3
COc1ccc(C2NCCc3c2[nH]c2ccccc32)cc1CN1CCc2cc(OC)c(OC)cc2C1C (configuration not stated),1,63*,.,-20,.,.
CC(=O)N(C)C[C@H]1Oc2ncc(C#CCC3CCCC3)cc2C(=O)N([C@@H](C)CO)C[C@H]1C,.,.,2,.,0,19*
CCc1nc2ccccc2c(C(=O)OCC(=O)NCCCN2CCCC2=O)c1C,0,-4,-5,-19,.,19*
CC(=O)c1ccc(NC(=S)N2CC(C)CC(C)C2)cc1 (configuration not stated),-2,-7,.,2,1,16*
COc1ccc2c3c([nH]c2c1)[C@@H](CO)N(C(=O)NC(C)C)CC31CCN(C(=O)NC(C)C)CC1,.,.,.,.,0,-2
Cc1cc(C)c(S(C)(=O)=O)c(NN)n1,2,-1,.,14,44*,-6
CC(C)C(=O)Nc1ccc2c(c1)C(=O)NC2=O,1,-1,.,-4,0,-17
COc1ccc(NC(=O)C2CC(=O)n3c(nc4ccccc43)N2)cc1 (configuration not stated),-4,34*,-9,-3,0,2
Cc1ccc(C(C[N+](=O)[O-])c2c(C)[nH]n(-c3ccccc3)c2=O)cc1 (configuration not stated),-8,3,2,-8,0,26*
COc1ccc(C2NC(C(=O)O)Cc3c2[nH]c2ccccc32)cc1CN1CCN(c2ccc(F)cc2)CC1 (configuration not stated),1,1,9,-12,0,-2
CCOc1cc(CNCCc2c[nH]c3ccccc23)cc(Cl)c1OCC(N)=O,-2,-8,-3,-14,0,-1
CCc1nc2ccc(C(=O)Nc3cc(-c4ccccc4)ccc3OC)cn2c1N(C)Cc1nccs1,.,.,0,.,43*,.
CC(=O)N1[C@@H]2c3ccc(-c4ccncc4)c(=O)n3C[C@@H]2[C@@H](CO)[C@@H]1C(=O)NCc1ccccc1Cl,.,.,-2,.,0,-66
C#CCNC(=O)C1=C[C@@H](c2ccccc2)C[C@@H](OCCCCO)O1,0,-5,-3,-12,1.7*!,-3
COc1ccc(CN(C)C[C@H]2OCCCC[C@@H](C)Oc3ccc(NS(=O)(=O)c4ccc(C)cc4)cc3C(=O)N([C@H](C)CO)C[C@H]2C)cc1,.,.,-6,.,.,3
COc1ccc([C@@H]2[C@@H](C)N(c3ccccc3)c3ccccc3C(=O)N2Cc2ccccc2)cc1,.,.,3,.,44*,.
